Inconclusive results are not listed. Active and inactive are the calls of the source. How the source made its calls: active means hit-call score of the fitted dose curve at least 0.9, where 1 is the maximum; inconclusive means response in the unintended direction; inactive means score below 0.9.
Experiment: ATG_M_06_XSP2: Attagene TRANS-FACTORIAL Multi-Species (XSP2) HepG2 Assay for M06 Transcription Factor (Internal Marker) (AID 2283811);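 further: hits are increases in signal above the DMSO baseline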
Protocol: ATG_XSP2_multi-species_TRANS is a cell-based, multiplexed assay created by modifying the existing Attagene TRANS-FACTORIAL system to include a panel of nuclear receptors from some or all the following species: human (Homo sapiens), mouse (Mus musculus), frog (Xenopus laevis), zebrafish (Danio rerio), chicken (Gallus gallus), and turtle (Chrysemys picta). The ECOTOX-FACTORIAL format uses HepG2, a human liver cell line, with measurements taken at 24 hours after chemical dosing in a 24-well plate. Xsp2 included 3 nM 6-alpha-fluorotestosterone and 1.5 nM norgestrel to stimulate the androgen receptor.ATG_M_06_XSP2 is one of 29 assay components measured or calculated from the ATG_XSP2_multi-species_TRANS assay. It is designed to make measurements of mRNA induction, a form of inducible reporter, as detected with fluorescence intensity signals by Reverse transcription polymerase chain reaction (RT-PCR) and Capillary electrophoresis technology.This assay endpoint, ATG_M_06_XSP2, was analyzed in the positive analysis fitting direction relative to DMSO as the negative control and baseline of activity. Using a type of inducible reporter, measures of mRNA for gain-of-signal activity can be used to understand the background control at the transcription factor-level as they relate to the gene. Furthermore, this assay endpoint can be referred to as a secondary readout, because this assay has produced multiple assay endpoints where this one serves a background control function. To generalize the intended target to other relatable targets, this assay endpoint is annotated to the background measurement intended target family, where the subfamily is internal marker.
Human liver HepG2 cells are transiently transfected with multiple reporter transcription units (MRTUs) in 6-well plates using FuGene 6 reagent (Roche; 3 ml FuGene/1 mg DNA). The MRTU constructs are regulated by a cis-regulating element (promoter). […] A major difference between the CIS and TRANS system is that in CIS activities of endogenous TFs are measured, whereas the TRANS assay evaluates changes in activities of exogenous, chimeric NR-Gal4 proteins. […] At the end of 24 hour incubation, total RNA was isolated using TriZol reagent (Invitrogen). The isolated RNA is then reverse-transcribed using oligo(dT) primer and Mo-MLV reverse transcriptase (Invitrogen) with DNAse I (Ambion) treatment for 30 min. The one-tenth of the produced cDNA was amplified by PCR using Taq DNA polymerase (Invitrogen) and two reporter sequence-specific primers. The PCR products were fluorescently labeled by primer extension with 6-arboxyfluorescein (6-FAM) 5'-labeled reporter sequence-specific primer (2 min at 95 C, 20 s at 68 C and 10 min at 72 C) and these products were digested with 5U of HpaI (New England Biolabs) for 2h at 37 C. The fragments were purified using Qiaquick PCR columns (Qiagen), analyzed on an ABI 3130xL genetic analyzer (Applied Biosystems) with peak positions identified by using a set of X-rhodamine (ROX)-labeled MapMarker1000 molecular weight standards (BioVentures). The raw capillary electrophoresis data was processed using Attagraph software (Attagene).

Compound | outcome
CCC(C)c1ccc(O)cc1 (stereo not given) | inactive
CCCCOC(=O)c1ccccc1C(=O)OCc1ccccc1 | inactive
c1ccc2c(c1)-c1cccc3cccc-2c13 | inactive
C[C@]12C=CC3=C4CCC(=O)C=C4CC[C@H]3[C@@H]1CC[C@@H]2O | inactive
CC(C)(C)C(O)(CCc1ccc(Cl)cc1)Cn1cncn1 (stereo not given) | inactive
O=[N+]([O-])c1ccc(Oc2ccc(Cl)cc2Cl)cc1 | inactive
Oc1ccc2ccc3cccc4ccc1c2c34 | inactive
Clc1ccc(C(c2ccc(Cl)cc2)C(Cl)Cl)cc1 | inactive
Clc1ccc(C(c2ccc(Cl)cc2)C(Cl)(Cl)Cl)cc1 | inactive
CCC[CH2][Sn]([Cl])([CH2]CCC)[CH2]CCC | inactive
